This is part of a sample that, as a whole, favours compounds with a hit. Of some 83,000 tested, about 20% had one in any assay.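 Each cell line was grown in a 96-well plate and treated with one concentration of compound for 48 hours. Values below 10 were considered active.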 Calls of active or inactive are those of the source.
Experiments:
Assay in all cases: NCI-60 one-dose screen, 48 h (100 = growth as untreated, 0 = no growth, -100 = all killed)
Conditions in all cases: 10 µM unless noted
EKVX NSCLC = test system: EKVX NSCLC
SN12C renal = test system: SN12C renal
UO-31 renal = test system: UO-31 renal
TK-10 renal = test system: TK-10 renal
ACHN renal = test system: ACHN renal
CAKI-1 renal = test system: CAKI-1 renal
MOLT-4 leukemia = test system: MOLT-4 leukemia
SR leukemia = test system: SR leukemia
RPMI-8226 leukemia = test system: RPMI-8226 leukemia
OVCAR-8 ovarian = test system: OVCAR-8 ovarian
OVCAR-5 ovarian = test system: OVCAR-5 ovarian
OVCAR-4 ovarian = test system: OVCAR-4 ovarian
SK-OV-3 ovarian = test system: SK-OV-3 ovarian
IGROV1 ovarian = test system: IGROV1 ovarian
HS 578T breast = test system: HS 578T breast
NCI/ADR-RES ovarian = test system: NCI/ADR-RES ovarian
CCRF-CEM leukemia = test system: CCRF-CEM leukemia

Row | Compound | growth (EKVX NSCLC) | growth (SN12C renal) | growth (UO-31 renal) | growth (TK-10 renal) | growth (ACHN renal) | growth (CAKI-1 renal) | growth (MOLT-4 leukemia) | growth (SR leukemia) | growth (RPMI-8226 leukemia) | growth (OVCAR-8 ovarian) | growth (OVCAR-5 ovarian) | growth (OVCAR-4 ovarian) | growth (SK-OV-3 ovarian) | growth (IGROV1 ovarian) | growth (HS 578T breast) | growth (NCI/ADR-RES ovarian) | growth (CCRF-CEM leukemia)
1 | Cc1ccc(CSc2nc(-c3ccc(Cl)cc3)c(C#N)c(N3CCOCC3)n2)cc1 | 95.1% (inactive) | 98.1% (inactive) | 86.1% (inactive) | 105% (inactive) | 98.9% (inactive) | 76.4% (inactive) | 85% (inactive) | 85.6% (inactive) | 82.2% (inactive) | 97.2% (inactive) | 100% (inactive) | 89.8% (inactive) | 98.2% (inactive) | 106% (inactive) | 107% (inactive) | 94.8% (inactive) | 
2 | Cc1ccc2sc3c(c2c1)OC(N)=C(C#N)C3c1cccc(F)c1 (configuration not stated) | 44.6% (inactive) | 10.4% (inactive) | 25.9% (inactive) | 36.1% (inactive) | 20.6% (inactive) | 16.5% (inactive) | 17.5% (inactive) | 9.55% (active) | 14.4% (inactive) | 4.8% (active) | 14.4% (inactive) | 20.3% (inactive) | 22.5% (inactive) | 18.8% (inactive) | 5.7% (active) | 5.79% (active) | 16.1% (inactive)
3 | COc1ccc(/C=C/C(=O)c2cc(S(N)(=O)=O)c(OC)cc2OC)cc1 | 92.1% (inactive) | 61.1% (inactive) | 72.4% (inactive) | 92.9% (inactive) | 81.1% (inactive) | 63.5% (inactive) | 71.1% (inactive) |  | 60.9% (inactive) | 93% (inactive) | 98.3% (inactive) | 103% (inactive) | 97.2% (inactive) | 81.8% (inactive) | 89.1% (inactive) | 85.8% (inactive) | 55.7% (inactive)
4 | Cc1ccc(C(=O)NN2C(=O)/C(=C/C=C/c3ccco3)SC2=S)cc1 | 95.4% (inactive) | 94.7% (inactive) | 88.6% (inactive) | 118% (inactive) | 107% (inactive) | 91.4% (inactive) | 40.7% (inactive) | 84.5% (inactive) | 102% (inactive) | 99.7% (inactive) | 100% (inactive) | 92.8% (inactive) | 107% (inactive) | 98.4% (inactive) | 96.5% (inactive) | 97.5% (inactive) | 103% (inactive)
5 | O=C1/C(=C/C=C/c2ccco2)SC(=S)N1c1ccccc1 | 81.2% (inactive) | 79.1% (inactive) | 42.9% (inactive) | 95.5% (inactive) | 67.3% (inactive) | 86.8% (inactive) | 60.2% (inactive) | 43.8% (inactive) | 53.6% (inactive) | 66.4% (inactive) | 88% (inactive) | 90.9% (inactive) | 110% (inactive) | 44.3% (inactive) | 102% (inactive) | 51.2% (inactive) | 
6 | Cc1cc(C)cc(C(=O)Nc2cccc(C#Cc3cccc4[nH]nc(N)c34)c2)c1 | 89.3% (inactive) | 71.5% (inactive) | 62.2% (inactive) | 92.9% (inactive) | 56.2% (inactive) | 55.3% (inactive) | 27% (inactive) | 4.43% (active) | 47.4% (inactive) | 53.3% (inactive) | 73.9% (inactive) | 80.7% (inactive) | 95.7% (inactive) | 64.6% (inactive) | 75.7% (inactive) | 59.8% (inactive) | 30.5% (inactive)
7 | CNC(=O)c1cc(Oc2ccc3nc(NC(=O)c4ccc(N5CCOCC5)c(C(F)(F)F)c4)sc3c2)ccn1 | 78.7% (inactive) | 90.4% (inactive) | 54.7% (inactive) | 127% (inactive) | 91.5% (inactive) | 87.2% (inactive) | 75.8% (inactive) | 53.2% (inactive) | 47.5% (inactive) | 56.2% (inactive) | 99% (inactive) | 61.5% (inactive) | 102% (inactive) | 88.7% (inactive) | 69.6% (inactive) | 70% (inactive) | 75.6% (inactive)
8 | Cc1cc2ncc(-c3cc4ccccc4c(N4CCN(C)CC4)n3)nc2cc1C | 73.8% (inactive) | 31.5% (inactive) | 4.16% (active) | 67.2% (inactive) | -42.1% (active) | 30.2% (inactive) | -8.83% (active) | -39.9% (active) | -12.2% (active) | 67.9% (inactive) | 31.9% (inactive) | 37.6% (inactive) | 87.5% (inactive) | 42.3% (inactive) | 61.9% (inactive) | 40.2% (inactive) | 1.37% (active)
9 | Nc1nc(-c2cccc([N+](=O)[O-])c2)c(N=Nc2ccc([N+](=O)[O-])cc2Cl)s1 | 6.7% (active) | 5.24% (active) | 10.5% (inactive) | 22.7% (inactive) |  | 4.29% (active) | 7.78% (active) | 5.91% (active) | -6.23% (active) | 7.59% (active) | 21% (inactive) | 16.3% (inactive) | -11% (active) | 30.6% (inactive) | -4.26% (active) | 6.4% (active) | 13% (inactive)
10 | Nc1nc(-c2cccc([N+](=O)[O-])c2)c(N=Nc2cccc([N+](=O)[O-])c2)s1 | 78.1% (inactive) | 22.5% (inactive) | 13.5% (inactive) | 7.2% (active) | 11.5% (inactive) | 34.5% (inactive) | 112% (inactive) | 67.5% (inactive) | 34.3% (inactive) | 19.9% (inactive) | 53.4% (inactive) | -15.2% (active) | -78% (active) | 27.6% (inactive) | 37.6% (inactive) | 18.6% (inactive) | 95.2% (inactive)
11 | CCOC(=O)c1c(Nc2ccccc2)nn2c(-c3ccc(OC)cc3)ccnc12 | 99.6% (inactive) | 93.5% (inactive) | 85.7% (inactive) | 100% (inactive) | 83.8% (inactive) | 78% (inactive) | 82.5% (inactive) | 76.7% (inactive) | 75.1% (inactive) | 94.3% (inactive) | 90.9% (inactive) | 98.7% (inactive) | 101% (inactive) | 101% (inactive) | 79.7% (inactive) | 88.1% (inactive) | 74.1% (inactive)
12 | CC(C)(C)n1nnnc1C(Nc1cccc2c1OCO2)c1cc2cccc3ccc4cccc1c4c32 (configuration not stated) | 73.7% (inactive) | 90.5% (inactive) | 67.8% (inactive) | 116% (inactive) | 85.6% (inactive) | 64.5% (inactive) | 67.1% (inactive) | 82.3% (inactive) | 55.3% (inactive) | 90% (inactive) | 91.9% (inactive) |  | 94.5% (inactive) | 81.2% (inactive) | 88.7% (inactive) | 83.5% (inactive) | -12.9% (active)
13 | CNC(=O)c1cc(Oc2ccc3nc(NC(=O)c4cccc(OC(F)(F)F)c4)sc3c2)ccn1 | 79.6% (inactive) | 78.7% (inactive) | 95.7% (inactive) | 101% (inactive) | 75.2% (inactive) | 73.9% (inactive) | 73.3% (inactive) |  | 71.7% (inactive) | 81.7% (inactive) | 95.3% (inactive) | 56.5% (inactive) | 88.4% (inactive) | 90.3% (inactive) | 69.6% (inactive) | 67.3% (inactive) | 71.2% (inactive)
14 | COc1cc(OC)c(S(N)(=O)=O)cc1C(=O)/C=C/c1ccc(C)cc1 | 45.6% (inactive) | 11.4% (inactive) | 34.7% (inactive) | 25.5% (inactive) | 29.7% (inactive) | 21.9% (inactive) | 21.1% (inactive) | 5.66% (active) | 18.5% (inactive) | 31.7% (inactive) | 13.4% (inactive) | 53.1% (inactive) | 37.6% (inactive) | 25.3% (inactive) | 21.3% (inactive) | 37% (inactive) | 16.7% (inactive)
15 | C[C@@H]1C[C@H]2C(=O)O[C@@H](C)C(NC(=O)[C@H](Cc3cc(F)cc(F)c3)NC(=O)Nc3ccc(C4CC4)cc3F)C(=O)N3CCC[C@H]3C(=O)N3CCCC[C@H]3C(=O)N[C@@H](CO)C(=O)N2C1 (some centres not stated) | 30.2% (inactive) | 18.7% (inactive) | 25.8% (inactive) | 52.6% (inactive) | 28.6% (inactive) | 18.6% (inactive) | 39.7% (inactive) | 28.1% (inactive) | 14.9% (inactive) | 20.9% (inactive) | 29.9% (inactive) | 21.3% (inactive) | 21% (inactive) | 42.2% (inactive) | 32.7% (inactive) | 36.1% (inactive) | 31.2% (inactive)
16 | Cc1ccc(N2C(=O)/C(=C/C=C/c3ccco3)SC2=S)cc1 | 95.4% (inactive) | 91.4% (inactive) | 84% (inactive) | 117% (inactive) | 101% (inactive) | 90.4% (inactive) | 9.93% (active) | 56.6% (inactive) | 75.3% (inactive) | 99.2% (inactive) | 103% (inactive) | 92.4% (inactive) | 107% (inactive) | 103% (inactive) | 96.2% (inactive) | 97.6% (inactive) | 
17 | CCOC(=O)c1c(Nc2ccccc2)nn2c(-c3ccc(Cl)cc3)ccnc12 | 88.9% (inactive) | 83.9% (inactive) | 64.8% (inactive) | 98.1% (inactive) | 47.2% (inactive) | 56.1% (inactive) | 86% (inactive) | 72.7% (inactive) | 91.7% (inactive) | 80.6% (inactive) | 87.2% (inactive) | 66.5% (inactive) | 75.4% (inactive) | 80.5% (inactive) | 72.6% (inactive) | 63.6% (inactive) | 16.2% (inactive)
18 | COc1cccc(C(=O)Nc2cccc(C#Cc3cccc4[nH]nc(N)c34)c2)c1 | 80.9% (inactive) | 71.6% (inactive) | 56.4% (inactive) | 96.5% (inactive) | 51% (inactive) | 52.4% (inactive) |  |  | 39.2% (inactive) | 50.4% (inactive) | 69.2% (inactive) | 67.8% (inactive) | 86.7% (inactive) | 59.9% (inactive) | 66.4% (inactive) | 45.5% (inactive) | 28.5% (inactive)
19 | COc1cc(OC)c(S(N)(=O)=O)cc1C(C)=O | 102% (inactive) | 97.2% (inactive) | 97.4% (inactive) | 94.9% (inactive) | 107% (inactive) | 95.6% (inactive) |  |  | 103% (inactive) | 104% (inactive) | 107% (inactive) | 102% (inactive) | 109% (inactive) | 112% (inactive) | 112% (inactive) | 111% (inactive) | 
20 | CN1CCC(n2cc(Nc3ncc4c(=O)n(-c5c(Cl)cccc5Cl)cc(Br)c4n3)cn2)CC1 | 57.4% (inactive) | 20.7% (inactive) | 22.2% (inactive) |  | 24% (inactive) | 20% (inactive) | 13% (inactive) | -21.4% (active) | 20.7% (inactive) | 6.91% (active) | 43.5% (inactive) | 33.8% (inactive) | 32.7% (inactive) | 15% (inactive) | 45.1% (inactive) | 34% (inactive) | 8.75% (active)

Source: PubChem BioAssay (NCI)
